Assay outcomes: PubChem, National Center for Advancing Translational Sciences (NCATS)
The list is not random: actives were taken first. Their share in the collection is about 12%.
Pf growth 48h: inhibits P. falciparum growth in the first generation, 48 h; Potency, µM (doses to about 28.7 µM), without a hit: top-dose activity change, negative = inhibition, most hits filed as inhibitors; AID 504832; P. falciparum luciferase growth in erythrocytes, 48 h; 5.9% of 310,000 active; also: % is scaled to controls: 0 for no effect and ±100 for the full control effect
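Erythrocytes infected with P. falciparum carrying an integrated firefly luciferase reporter (2% hematocrit, 0.1% parasitemia final) were exposed to compounds in RPMI 1640 with 0.5% Albumax at 37 C, 5% CO2. Growth inhibition was scored as reduced luminescence.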
SARS PLpro yeast: SARS-CoV PLP inhibition in yeast; S. cerevisiae expressing SARS-CoV PLpro, growth rescue; Potency, µM (top dose mostly 32.9 µM), inactives show top-dose activity, positive = growth rescue, usual class: activators; 0.19% of 330,000 active; AID 485353; calls by dose curve; also: 0% is about no effect; nearly all actives have a fitted effect of over 55% in size
Sm TGR inh: blocks Schistosoma mansoni thioredoxin glutathione reductase; 3% of 360,000 active; AID 485364; Q962Y6; purified TGR, DTNB reduction, TNB absorbance 405 nm; Potency, µM (top dose mostly 114 µM), without a hit: at the top dose activity change, negative = inhibition, actives largely listed as inhibitors; also: % is scaled to controls: 0 for no effect and ±100 for the full control effect; nearly all actives have a fitted effect of over 60% in size
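Kinetic colorimetric format: TGR-catalysed, NADPH-driven DTNB reduction monitored via TNB absorbance. Enzyme dispensed at 20 nM; compound exposure 15 min at room temperature before reaction start.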
Pf growth 96h: P. falciparum growth inhibition at 96 hour, primary screen for plastid delayed-death inhibitors; P. falciparum luciferase reporter growth, 96 h; 6.9% of 320,000 active; Potency, µM (highest dose often 28.7 µM), without a hit: at the highest dose activity change, negative = inhibition, most hits filed as inhibitors; AID 504834; also: % is scaled to controls: 0 for no effect and ±100 for the full control effect
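Parasite growth measured via integrated firefly luciferase reporter in P. falciparum. Infected erythrocytes at 2% hematocrit, 0.05% parasitemia final were treated 96 hours at 37 C under 5% CO2, and luminescence was read.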
* = called active by the depositor; ? = inconclusive; · = no result shown; [ ] = dose if it differs, or a comment. Unless noted, calls follow the shape of the dose curve; as a rule, active = well fitted curve in the direction sought with a large enough effect; inconclusive = small, poorly fitted or top-dose-only effect, or another doubt; inactive = no such curve, though single readings can be large; an effect the other way counts as inactive or inconclusive. Potency is read from the fitted curve at half-maximal effect.

SMILES | Pf growth 48h | SARS PLpro yeast | Sm TGR inh | Pf growth 96h
O=C(CCS(=O)(=O)c1ccc(Br)cc1)NC1CCCCCC1 | -5% | 13% | -25% | 12µM*
CCOC(=O)c1c(C)n(C)c2ccc(O)c(CN(CC)CC)c12 | · | -2% | -25% | 56%
Cc1cccc(C)c1NC(=O)CSc1nnc(Cc2ccccc2)o1 | -17% | 2% | -4% | 12µM*
COc1ccccc1NC(=O)Cn1c(=O)n(CCC(=O)NCC2CCCO2)c(=O)c2cc(OC)c(OC)cc21 (stereo unspecified) | · | · | -8% | ·
C=C(C)CNC(=S)N/N=C(\C)c1ccc(OC)cc1 | 13µM* | -29% | -17% | -32%
O=C(CNCc1cccs1)Nc1ccc(OC(F)(F)F)cc1 | 22% | -2% | -8% | 10µM*
Cc1c(NC(=O)c2ccc([N+](=O)[O-])o2)cccc1-c1nc2ncccc2o1 | 12µM* | -9% | -18% | 11%
COc1ccc(/C=C/CN2CCCC(CCC(=O)NCc3ccc(F)c(F)c3)C2)cc1 (stereo unspecified) | 13µM* | 1% | 14% | 2%
COc1ccc(CCn2c(S)nc3ccccc3c2=O)cc1 | · | 3% | -19% | -10%
Cc1ccc(-n2ccnc(NCCc3ccc(S(N)(=O)=O)cc3)c2=O)cc1C | · | · | -19% | ·
CCc1ccc(-c2nc(CSCC(=O)NCc3ccco3)c(C)o2)cc1 | ? | -1% | 28µM* | -5%
CCCCn1c(NCc2ccccc2NS(=O)(=O)c2ccc(C)cc2)nc2ccccc21 | ? | -2% | 14% | 48%
NC(=O)c1ccsc1NC(=O)CCS(=O)(=O)c1ccccc1 | 20% | 1% | 12% | -24%
Cc1cc(OCC(=O)NNC(=O)c2cnccn2)cc(C)c1Cl | ? | 16% | 0% | 12µM*
Cc1ccc(C)c(NC(=O)C(Cc2ccccc2)n2cccc2)c1 (stereo unspecified) | · | · | 0% | ·
Cc1ccc(-n2c(-c3ccc(Br)cc3)c[n+]3c2CCc2ccc4cccnc4c2-3)cc1 | 1.7µM* | -18% | 5% | 0.47µM*
O=C(Nc1ccccc1O)c1cc(S(=O)(=O)N2CCOCC2)c(Cl)cc1Cl | 7.4µM* | -3% | -7% | 147%
CCC(=O)N1CCN=C1SCc1cccc(C(F)(F)F)c1 | 21% | 3% | -7% | -7%
Cc1cc(C(=O)Nc2cccc(F)c2)c2c(C)nn(-c3cccc(Cl)c3C)c2n1 | · | · | 1% | ·
O=[N+]([O-])C(=C1SCCS1)C(=C(Cl)Cl)N1CCCCC1 | -13% | -7% | 0% | 27%
c1ccc(Nc2nc(N3CCCC3)nc(N3CCCC3)n2)cc1 | · | -7% | 11% | 12µM*
Cc1oc(-c2ccccc2Cl)nc1CSc1nc2ncccc2[nH]1 | · | · | 3% | ·
CC(O)C(NS(=O)(=O)c1ccc(Cl)cc1)C(=O)OCC(=O)c1c[nH]c2ccccc12 (stereo unspecified) | -14% | 0% | · | 0%
Cc1cc(C)c2c(=O)cc(C(=O)NCc3ccccc3)oc2c1 | -16%[0.00184 µM] | 4% | 2% | -50%
Cc1ccc(C)c(S(=O)(=O)N2CCCOC2CNC(=O)C(=O)NCc2ccco2)c1 (stereo unspecified) | ? | -12% | -22% | -20%
SMILES | Pf growth 48h | SARS PLpro yeast | Sm TGR inh | Pf growth 96h
CCOc1ccccc1NC(=O)Cn1c(=O)n(-c2ccc(C)c(C)c2)c(=O)c2c(C)c(C(=O)N(C)C)sc21 | · | · | 4% | ·
CN(C)c1cccc(C(=O)Nc2cc(C(F)(F)F)ccc2-n2cnc3ccccc32)c1 | 12µM* | -25% | 5% | ?
CCOc1ccc(C2C=C(c3ccc(C)cc3)Nc3nnnn32)cc1 (stereo unspecified) | 8.3µM* | -4% | -20% | 13µM*
CCNC(=S)Nc1ccc(Cc2ccncc2)cc1 | 32% | 0% | -16% | 19%
CCOC(=O)C(C)Sc1nc2c(c(-c3cccs3)c1C#N)CCC2 (stereo unspecified) | ? | -2% | -1% | 10µM*
O=C(CC1Sc2ccccc2NC1=O)Nc1cccc(-c2nnc3n2CCCCC3)c1 (stereo unspecified) | 9.3µM* | 3% | -27% | 13µM*
Cc1ncc(CO)c(/C=N/NC(=O)c2cc(O)c(O)c(O)c2)c1O | 2.6µM* | ? | ? | ?
COc1ccc(OC)c(-n2c(SC)nnc2-c2c[nH]c3ccccc23)c1 | · | 3% | -8% | 4.1µM*
COc1c(F)c(F)cc2c(=O)c(C(=O)O)cn(C3CC3)c12 | 5%[0.00184 µM] | 1% | -4% | 31%
Nc1ncnc2oc(-c3ccco3)c(-c3ccco3)c12 | -3% | -15% | 10µM* | ?
Cc1cc2oc(=O)cc(CSc3nnc(-c4cccs4)o3)c2cc1C(C)C | 8.3µM* | -9% | -13% | ?
Oc1cc2c(cc1O)C1c3ccc(O)c(O)c3OCC1(O)C2 (stereo unspecified) | ? | 0% | 0.71µM* | 2.6µM*
CN(CC(=O)Nc1ccc(F)c(F)c1F)C(=O)C1CCN(C(=O)Nc2ccccc2)CC1 | ? | 11% | -2% | -5%
C#CCOCCOCCOCCNc1nc(N2CCN(C(=O)Cn3cc(CCCN=C(N)N)nn3)CC2)nc(N2CCN(C(=O)[C@H]([C@@H](C)CC)n3cc(CCCCN)nn3)CC2)n1 | ? | 4% | 6% | ?
CCOc1ccc(C(=O)Nc2ccc(Cl)c(-c3nc4cc(C)cc(C)c4o3)c2)cc1 | · | · | -4% | ·
O=C(CCCN1C(=O)/C(=C/c2ccccc2)SC1=S)NCCCn1ccnc1 | ? | -2% | ? | 9.3µM*
COc1ccc(C(=O)NCC(=O)N2CCC(Cc3ccccc3)CC2)cc1OC | ? | 4% | -1% | -4%
COCCn1c(SCC(=O)Nc2ccc(S(N)(=O)=O)cc2)nc2ccccc21 | 12% | 10% | -1% | ·
Cc1nn(C)c2c1c(C(F)(F)F)cc(=O)n2CC(=O)N1CCC(C)CC1 | · | · | -3% | ·
CCOc1ccc(CCNC(=O)CSc2nnnn2-c2ccccc2)cc1OCC | · | · | -10% | ·
CC1=NN(c2ccc(C(=O)OC(C)C)cc2)C(=O)/C1=C\C=C\c1ccco1 | 2.9µM* | ? | ? | ?
O=C(NCCO)c1ccc2nc(-c3ccco3)c(-c3ccco3)nc2c1 | -1% | -11% | 1.8µM* | ·
CCn1c(=N)n(CC(=O)c2cccc([N+](=O)[O-])c2)c2ccccc21 | 68% | -2% | 7% | -1%
COc1ccc(C2CC(c3ccc4ccccc4c3OC(C)=O)=NN2C(=O)/C=C/c2ccccc2)cc1 (stereo unspecified) | 12µM* | 13% | -2% | ?
